Only some compounds are listed: those with a hit (about 3.9% of all), similar ones and a draw of the others.
BoNT A protease: BoNT A light chain protease inhibition. inhibition, % at 10 µM. multiplex microsphere protease substrate cleavage, flow cytometry. AID 588499. 360,000 tested, 0.17% active; in the data active means inhibition above about 30%; inconclusive means no clear call, values can overlap the other calls
VHR inh abs: DUSP3 (human) phosphatase inhibition; recombinant VHR phosphatase, pNPP absorbance; 290,000 tested, 0.52% active; inhibition, % at 13.3 µM; in the data active means inhibition above about 50%
Target sequence (P51452 whole entry, looked up): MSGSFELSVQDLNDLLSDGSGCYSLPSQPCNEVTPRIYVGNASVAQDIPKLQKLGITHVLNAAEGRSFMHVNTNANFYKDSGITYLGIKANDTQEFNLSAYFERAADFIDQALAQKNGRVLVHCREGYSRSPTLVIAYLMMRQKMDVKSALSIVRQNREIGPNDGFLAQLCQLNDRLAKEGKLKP
BoNT-F LC inh: inhibitors of Botulinum neurotoxin F light chain protease. 360,000 tested, 0.22% active. inhibition, % at 10 µM. Multiplex microsphere protease cleavage assay, flow cytometry. AID 588497; in the data active means inhibition above about 35%, passing the limit was not always enough; inconclusive means no clear call, values can overlap the other calls
3CLpro inhibitor: SARS-CoV 3CLpro protease inhibition; AID 1706; 290,000 tested, 0.14% active; inhibition, % at 6 µM; recombinant SARS-CoV 3CLpro, quenched FRET peptide cleavage; in the data active means inhibition above about 12%
Anthrax LF prot: blocks Bacillus anthracis lethal factor protease; AID 588501; multiplex microsphere protease cleavage assay, LF; P15917; inhibition, % at 10 µM; 360,000 tested, 0.12% active; in the data active means inhibition above about 30%; inconclusive means no clear call, values can overlap the other calls
Autofluor counter: compound fluorescence in toxin protease inhibitor counterscreen. compound autofluorescence counterscreen, microsphere flow cytometry; stronger effect = higher value. fluorescence intensity (test concentration not listed). 360,000 tested, 3.1% active. AID 624483; in the data active means fluorescence intensity above about 16000; inconclusive means no clear call, values can overlap the other calls
BoNT-A LC CP1: BoNT/A light chain protease inhibition | shares compounds with BoNT-F LC inh | multiplex microsphere protease assay, flow cytometry | inhibition, % at 10 µM | 720 tested, 3% active; in the data active means inhibition above about 32%
BoNTF LC inh 1: BoNT/F light chain protease inhibition. multiplex microsphere protease cleavage assay, flow cytometry. 720 tested, under 10 active. inhibition, % at 10 µM. shares compounds with BoNT-F LC inh. AID 602140
LF protease CP1: blocks anthrax lethal factor protease; multiplex microsphere protease cleavage assay, LF; inhibition, % at 10 µM; 720 tested, under 10 active; shares compounds with BoNT-F LC inh
Each line names hits and unclear results; the compound was inactive in the other large screens (follow-up assays come after a bar, where shown). Unless noted, how the calls were made is not given here.

C/C(CC(=O)Nc1ccc(F)cc1F)=N\NC(=O)C(=O)N1CCCCC1	none (no result: BoNT A protease, BoNT-F LC inh, Anthrax LF prot, Autofluor counter)
C[C@H](CO)N1C[C@H](C)[C@@H](CN(C)Cc2ccc(-c3ccccc3)cc2)Oc2c(NC(=O)Nc3ccc4c(c3)OCO4)cccc2C1=O	none (no result: VHR inh abs, 3CLpro inhibitor)
Oc1ccc(N2CCN(Cc3nc4ccccc4[nH]3)CC2)cc1	none
CC(=O)CSc1nnc(-c2ccc(S(=O)(=O)N3CCCC3)cc2)n1C	Anthrax LF prot 31 | BoNT-A LC CP1 inactive | BoNTF LC inh 1 inactive | LF protease CP1 inactive
COc1ccc(NC(C)C(=O)Nc2cccc(S(=O)(=O)N3CCOCC3)c2)cc1OC (configuration not stated)	none (no result: VHR inh abs, 3CLpro inhibitor)
N=c1oc2ccccc2cc1-c1nc(-c2ccccc2)cs1	none
OCc1cc(Br)ccc1OCc1nc2ccccc2s1	none
O=C(CSc1nc2ccccc2c(=O)n1-c1ccccc1)c1c[nH]c2ccccc12	none
COc1ccc(CC2SC(N)=NC2=O)cc1 (configuration not stated)	BoNT-F LC inh inconclusive
COc1ccc(-c2oc(=O)n(C)c2-c2ccc(OC)cc2)cc1	BoNT-F LC inh 90.4 | BoNT-A LC CP1 inactive | BoNTF LC inh 1 inactive | LF protease CP1 inactive
C=CCSc1nc(-c2ccc3c(c2)OCO3)cc(C(F)(F)F)c1C#N	BoNT A protease 30.7 | BoNT-A LC CP1 inactive | BoNTF LC inh 1 inactive | LF protease CP1 inactive
Cc1nn(Cc2ccc([N+](=O)[O-])cc2)c(=O)n1N(C)c1ncc(C(F)(F)F)cc1Cl	BoNT-F LC inh 38.4 | BoNT-A LC CP1 inactive | BoNTF LC inh 1 inactive | LF protease CP1 inactive
COc1ccccc1Oc1ccc2c(c1)C(=O)N(CC(=O)O)C2=O	BoNT-F LC inh 37.5 (no result: VHR inh abs) | BoNT-A LC CP1 inactive | BoNTF LC inh 1 inactive | LF protease CP1 inactive
Cc1ccccc1Cn1nc(C)c(NC(=O)c2cc3nc(-c4ccco4)cc(C(F)(F)F)n3n2)c1C	none | BoNT-A LC CP1 inactive | BoNTF LC inh 1 inactive | LF protease CP1 inactive
Cc1cc(NC(=O)CSc2nnc(-c3ccncc3)n2C)n(-c2ccccc2)n1	BoNT-F LC inh inconclusive, Anthrax LF prot 70 | BoNT-A LC CP1 inactive | BoNTF LC inh 1 inactive | LF protease CP1 inactive
Cc1cc(C)nc(SCc2ccc(Cl)cc2)n1	Anthrax LF prot 32 | BoNT-A LC CP1 inactive | BoNTF LC inh 1 inactive | LF protease CP1 inactive
CC(=O)N1CCCC(C)(C(=O)Nc2cccc(OC(C)C)c2)C1 (configuration not stated)	none (no result: VHR inh abs, 3CLpro inhibitor)
COc1ccc(-n2nc(C(=O)NCC(=O)NCc3cccc(F)c3)c3ccccc3c2=O)cc1Cl	BoNT-F LC inh 36.3 | BoNT-A LC CP1 inactive | BoNTF LC inh 1 inactive | LF protease CP1 inactive
COc1ccccc1NC(=O)COC(=O)C1=NN(c2ccccc2)C(=O)CC1	none (no result: VHR inh abs, 3CLpro inhibitor)
Cc1cccc(N2CCN(C(=O)C3CCCCC3)CC2)c1C	none
CC(C)c1ccc(OCC(=O)Nc2ccncc2)cc1	BoNT-F LC inh 43 | BoNT-A LC CP1 inactive | BoNTF LC inh 1 inactive | LF protease CP1 inactive
COCCN(C(=O)c1ccccc1)c1nnc(-c2cccnc2)s1	BoNT-F LC inh 35.5 | BoNT-A LC CP1 inactive | BoNTF LC inh 1 inactive | LF protease CP1 inactive
COc1ccc2nc(NC(=O)CSC(C)C(=O)Nc3cc(C)on3)sc2c1 (configuration not stated)	BoNT A protease 84.8, BoNT-F LC inh inconclusive, Anthrax LF prot inconclusive (no result: VHR inh abs, 3CLpro inhibitor) | BoNT-A LC CP1 inactive | BoNTF LC inh 1 inactive | LF protease CP1 inactive
COc1ccc(C(=O)NCCn2ccc3ccccc32)cc1OC	none | BoNT-A LC CP1 inactive | BoNTF LC inh 1 inactive | LF protease CP1 inactive
CCCN1C=CC(=C2C(=O)c3ccccc3C2=O)C=C1	none
CC1CC(O)C2C3(C)CCCC2(COC3=O)C12CCC1(CCOC1=O)O2 (configuration not stated)	none (no result: VHR inh abs, 3CLpro inhibitor)
CCc1ccc(C(=O)N2CCCN(C)CC2)s1	none
Cc1ccc(C)c(Nc2nc(-c3ccncc3)nc3ccccc23)c1	BoNT-F LC inh 42 | BoNT-A LC CP1 inactive | BoNTF LC inh 1 inactive | LF protease CP1 inactive
Cc1nc2nc(Cc3ccccc3)[nH]n2c(=O)c1Cl	none | BoNT-A LC CP1 inactive | BoNTF LC inh 1 inactive | LF protease CP1 inactive
Cc1ccc(C(=O)NCN2CCN(c3ccccc3)CC2)cc1	Autofluor counter inconclusive (no result: VHR inh abs, 3CLpro inhibitor)
NC(=O)c1ccc(Br)c(S(=O)(=O)N2CCCCC2)c1	BoNT A protease 35.3, BoNT-F LC inh 42.1 | BoNT-A LC CP1 inactive | BoNTF LC inh 1 inactive | LF protease CP1 inactive
COc1ccc(S(=O)(=O)NC(C)C(=O)N2CCCC2)cc1Cl (configuration not stated)	BoNT-F LC inh inconclusive, Anthrax LF prot 31 | BoNT-A LC CP1 inactive | BoNTF LC inh 1 inactive | LF protease CP1 inactive
CCC(C)(C)n1nnnc1C(c1cc2cccc(C)c2[nH]c1=O)N1CCCC1 (configuration not stated)	BoNT A protease inconclusive, Autofluor counter 23337 | BoNT-A LC CP1 inactive | BoNTF LC inh 1 inactive | LF protease CP1 inactive
O=C(O)CCc1ccc(-c2ccccc2)n1NC(=O)c1cccs1	none
O=C(COC(=O)CCC(=O)c1cccs1)Nc1cccc(F)c1	none (no result: VHR inh abs, 3CLpro inhibitor)
CS(=O)(=O)Nc1ccccc1C(=O)Nc1cccc(Cl)c1	BoNT A protease inconclusive, BoNT-F LC inh 52.6 | BoNT-A LC CP1 inactive | BoNTF LC inh 1 inactive | LF protease CP1 inactive
Cc1nn(C)cc1NC(=O)c1cc2nc(-c3ccco3)cc(C(F)(F)F)n2n1	none | BoNT-A LC CP1 inactive | BoNTF LC inh 1 inactive | LF protease CP1 inactive
O=C(COC(=O)Cc1ccc(Cl)cc1)Nc1c(F)cccc1F	none
CCCCCOc1ccc(NC(=O)C(=O)NCCCn2ccnc2)cc1	none
CNC(=O)C[C@H]1C(=O)N(Cc2ccccc2)C[C@@H]1Cc1ccccc1	none (no result: VHR inh abs, 3CLpro inhibitor)
COc1ccc2c(c1)CCCN2S(=O)(=O)c1ccc(Cl)cc1	Anthrax LF prot 37.3 | BoNT-A LC CP1 inactive | BoNTF LC inh 1 inactive | LF protease CP1 inactive
CC(C)N1CCc2c(sc(NC(=O)CCS(=O)(=O)c3ccccc3)c2C#N)C1	none
COc1cccc(-c2cccc(NC(=O)C3CCN(CCCn4cccn4)CC3)c2)c1	none (no result: VHR inh abs, 3CLpro inhibitor)
COc1cccc(N2CCN(Cc3nc(N)nc(Nc4ccccc4OC)n3)CC2)c1	none
CCCCN(C(=O)CN1CCOCC1)c1c(N)n(CC(C)C)c(=O)[nH]c1=O	none
CN(C)CCNc1ncnc2c1ncn2[C@H]1CN(Cc2ccc(-c3ccccc3)cc2)C[C@@H](CO)O1	none (no result: VHR inh abs, 3CLpro inhibitor)
COc1cc2nc(/C=C/c3ccc(N(C)C)cc3)sc2cc1SC	BoNT A protease 39.4 | BoNT-A LC CP1 inactive | BoNTF LC inh 1 inactive | LF protease CP1 inactive
